“And” between values parts separate entries of the source, which are not always exact repeats. Equal values may be shown once. Results filed as inconclusive are left out. Where a call stands in place of a potency, no number is given. A structure can be active in one record and inactive in another. The source made the active and inactive calls. Calls follow the shape of the dose curve; as a rule, active = well fitted cell-killing curve with a large enough effect in the repeat runs; inconclusive = weak or mixed curves, or effect the other way; inactive = flat fitted curve, though single readings scatter.
Test: Caspase-3/7 induction in HepG2 cells by small molecules, qHTS cell viability counter screen (AID 1346981); also: nearly all actives have a fitted effect of over 30% in size
Conditions: CellTiter-Fluor fluorescence, 17 h; series mostly up to 92.4 µM
Excerpt: U.S. Tox21 Program National Center for Advancing Translational Sciences [NCATS] NIH Chemical Genomics Center [NCGC] U.S. Environmental Protection Agency [EPA] National Institutes of Environmental Health Sciences [NIEHS] National Toxicology Program [NTP] U.S. Food and Drug Administration [FDA] Tox21 Assay Overview: Apoptosis is a process of programmed cell death and plays a central role in the development of multicellular organisms. It is a highly regulated process and induces cell death by activating caspases, which are the members of cysteine aspartic acid-specific protease (caspase) family. Caspases involved in apoptosis are classified by their mechanism of action as initiator caspases (caspase-2, -8, -9 and -10) and executioner caspases (caspase-3, -6, and -7). Inhibition of apoptosis results in number of cancers, autoimmune diseases, inflammatory diseases and viral infection. To identify small molecule compounds that induce apoptosis, a homogeneous, luminescent Caspase-Glo 3/7 assay was used. Wild type HepG2 cells were used to screen Tox21 libraries for identifying caspase-3/7 activity inducers. Also cytotoxicity of the compounds was tested in parallel by measuring the cell viability using CellTiter-Fluor assay system in the same wells.
Tox21 Assay Protocol Summary: HepG2 cells were dispensed at 2,000 per well in 5uL of culture medium into white solid bottom 1536-well plates (Corning Life Sciences, Corning, NY) using a Multidrop Combi (Thermo Scientific, Waltham, MA) dispenser. The assay plates were incubated at 37 C and 5% CO2 for 5hr, and then 23nL of compounds dissolved in DMSO and positive control were transferred using a Pintool station ([…], San Diego, CA). The assay plates were incubated at 37C and 5% CO2 for 17hr. For cytotoxicity read, after 16hr incubation at 37C, 1uL CellTiter-Fluor reagent (Promega Corporation, Madison, WI) was added to each well of the assay plates using Flying Reagent Dispenser (FRD, Aurora Discovery, San Diego, CA). After 1hr incubation at 37C and 5% CO2, the fluorescence signal was quantified using a ViewLux plate reader (PerkinElmer, Shelton, CT).
Potency is read from the fitted curve at half-maximal effect.

Compound	Potency
NNCCc1ccccc1	inactive
Nc1ccc2cc3ccccc3cc2c1	inactive
CC[C@H]1CN2CCc3cc(OC)c(OC)cc3[C@@H]2C[C@@H]1C[C@H]1NCCc2cc(OC)c(OC)cc21	48.7 nM (active) and 16.8 nM (active)
CCN(CC)C(=O)Nc1ccc(OCC(O)CNC(C)(C)C)c(C(C)=O)c1 (stereo not given)	inactive
COc1cc(C(=S)N2CCOCC2)ccc1O	inactive
CC1=CC(=O)c2ccccc2C1=O	68.6 µM (active) and inactive
COc1ccc(Cc2cnc(N)nc2N)cc1OC	inactive
C=C(C)C1CC=C(C)C(OC(C)=O)C1 (stereo not given)	inactive
Cc1cc(OCCOCC[N+](C)(C)Cc2ccccc2)ccc1C(C)(C)CC(C)(C)C	54.2 µM (active)
BrC1CCC(Br)C(Br)CCC(Br)C(Br)CCC1Br (stereo not given)	inactive
CCCNC(C)C(=O)Nc1ccccc1C (stereo not given)	inactive
O	inactive
CC(C)(O)CCC(C)(C)O	inactive
COC(=O)/C=C/c1ccccc1	inactive
O=C1Nc2ccccc2C1(c1ccc(O)cc1)c1ccc(O)cc1	inactive
CCCCCCCCCCCCc1ccccc1O	60.3 µM (active) and 48.6 µM (active)
COc1ccc(CCN2CCC(Nc3nc4ccccc4n3Cc3ccc(F)cc3)CC2)cc1	8.82 µM (active) and 29.8 µM (active)
CCN(CC)CCOc1ccc(/C(=C(\Cl)c2ccccc2)c2ccccc2)cc1	55.6 µM (active)
CCCCCC(=O)O[C@]1(C(C)=O)CC[C@H]2[C@@H]3CCC4=CC(=O)CC[C@]4(C)[C@H]3CC[C@@]21C	60.7 µM (active)
CCOC(=O)C(C)C(C)=O (stereo not given)	inactive

Compound	Potency
CNC1(C)C2CCC(C2)C1(C)C (stereo not given)	inactive
CC(C)(C)NCC(O)c1cc(O)cc(O)c1 (stereo not given)	inactive
CC1COc2c(N3CCN(C)CC3)c(F)cc3c(=O)c(C(=O)O)cn1c23 (stereo not given)	inactive
CCCOC(=O)c1cc(O)c(O)c(O)c1	inactive
C=CC(=O)OCCCCCCOC(=O)C=C	inactive
Cc1cc(C2(c3cc(C)c(O)cc3C)OS(=O)(=O)c3ccccc32)c(C)cc1O	30.6 µM (active) and 19.3 µM (active)
CCCCCCCCCCCCCC[P+](CCCC)(CCCC)CCCC	54.2 µM (active)
O=C1CC2(CCCC2)CC(=O)N1CCCCN1CCN(c2ncccn2)CC1	inactive
O=C(O[C@@H]1Cc2c(O)cc(O)cc2O[C@@H]1c1cc(O)c(O)c(O)c1)c1cc(O)c(O)c(O)c1	54.6 µM (active) and 29.5 µM (active)
COC(=O)c1cccc(C(=O)OC)c1	inactive
CN1C(=O)c2ccc([N+](=O)[O-])cc2C1=O	inactive
CN(C)c1ccc2nc3ccc(=[N+](C)C)cc-3sc2c1	10.4 µM (active) and 27.3 µM (active) and 23.7 µM (active)
N[C@@H]1CONC1=O	inactive
Cc1cc(C(C)(C)C)c(O)c(C(C)(C)C)c1	inactive
NC12CC3CC(CC(C3)C1)C2	inactive
Cc1c(O)cccc1C(=O)N[C@@H](CSc1ccccc1)[C@H](O)CN1C[C@H]2CCCC[C@H]2C[C@H]1C(=O)NC(C)(C)C	11.9 µM (active) and 13.3 µM (active)
CC[C@]1(O)C[C@@H]2CN(CCc3c([nH]c4ccccc34)[C@@](C(=O)OC)(c3cc4c(cc3OC)N(C)[C@H]3[C@@](O)(C(=O)OC)[C@H](OC(C)=O)[C@]5(CC)C=CCN6CC[C@]43[C@@H]65)C2)C1	29.8 µM (active)
Cc1scc2c1N(C(=O)CN1CCN(C)CC1)c1ccccc1NC2=O	inactive
Cc1ccnc2c1NC(=O)c1cccnc1N2C1CC1	inactive
C=CC(=O)OCCCCCCCC	inactive

Reference: PubChem BioAssay (Tox21)
